# From PubChem
# eLon inh: inhibitors of E. coli Lon protease; P0A9M0; purified E. coli Lon protease, fluorescence polarization; inhibition, % at 7.94 µM; 360,000 compounds, 0.42% hits; AID 602123; in the data active = inhibition above about 13%, passing the limit was not always enough;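 also: 0% = enzyme with probe and DMSO and 100% = no enzyme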
# IDE cell inh: cellular human IDE inhibition. P14735. HEK cells, FAbetaB cleavage, fluorescence polarization. inhibition, % at 5.59 µM. 320,000 compounds, 0.41% hits;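 active = percent inhibition above the average of all tested compounds plus 3 SD, set per screening campaign, cut at about 16% in these data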;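 also: IDE supplied by intact live HEK cells; FP after avidin binding of uncleaved biotin substrate so inhibition keeps polarization high; 0% = DMSO wells and 100% = 60 µM reference IDE inhibitor Ii1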
# Target sequence (P14735 whole entry, looked up): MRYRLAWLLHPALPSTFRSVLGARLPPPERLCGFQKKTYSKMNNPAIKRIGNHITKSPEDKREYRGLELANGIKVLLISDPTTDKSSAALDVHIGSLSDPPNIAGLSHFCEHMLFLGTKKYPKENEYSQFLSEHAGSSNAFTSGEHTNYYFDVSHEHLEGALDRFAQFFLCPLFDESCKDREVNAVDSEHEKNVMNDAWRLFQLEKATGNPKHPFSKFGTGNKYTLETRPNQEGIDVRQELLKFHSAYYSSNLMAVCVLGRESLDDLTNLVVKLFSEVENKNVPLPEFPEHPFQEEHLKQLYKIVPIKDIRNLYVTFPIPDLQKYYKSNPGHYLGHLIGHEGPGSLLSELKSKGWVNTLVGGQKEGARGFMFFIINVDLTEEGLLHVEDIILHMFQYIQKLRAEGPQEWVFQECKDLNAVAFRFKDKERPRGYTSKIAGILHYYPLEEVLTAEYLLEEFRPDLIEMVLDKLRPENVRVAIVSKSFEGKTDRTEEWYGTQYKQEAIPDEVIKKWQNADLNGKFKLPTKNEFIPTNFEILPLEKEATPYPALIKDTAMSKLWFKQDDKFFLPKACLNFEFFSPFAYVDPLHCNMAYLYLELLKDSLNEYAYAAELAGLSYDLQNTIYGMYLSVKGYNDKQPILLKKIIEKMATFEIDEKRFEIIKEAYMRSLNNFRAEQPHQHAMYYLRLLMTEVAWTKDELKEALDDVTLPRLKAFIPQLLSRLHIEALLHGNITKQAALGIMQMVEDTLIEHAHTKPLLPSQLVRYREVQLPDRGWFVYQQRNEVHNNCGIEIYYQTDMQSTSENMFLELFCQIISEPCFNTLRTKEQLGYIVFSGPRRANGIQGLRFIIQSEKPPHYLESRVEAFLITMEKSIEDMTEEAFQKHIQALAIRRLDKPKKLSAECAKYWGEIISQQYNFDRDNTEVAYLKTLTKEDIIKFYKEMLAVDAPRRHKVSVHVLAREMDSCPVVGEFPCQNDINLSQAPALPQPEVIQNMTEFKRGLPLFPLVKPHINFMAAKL
# PKA-R1A activ: activators of PKA-R1A complex. P00514+P68181. 340,000 compounds, 0.083% hits. AID 504707. activation, % at 11.4 µM. PKA-R1A dissociation, Cy5-IP20 fluorescence polarization; scaled: DMSO 0%, 113 µM cGMP 100%;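 active = percent activation above the mean of all tested compounds plus 3 SD, cut at about 19% in these data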;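 also: higher means more PKAc released from R1A so a rise in polarization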
# Rin1 Abl inh: blocks binding of human Rin1 to Abl. AID 588664. 360,000 compounds, 0.4% hits. TR-FRET Rin1/Abl binding, biochemical. inhibition, % at 7.35 µM. P00519+Q13671; in the data active = inhibition above about 5%, passing the limit was not always enough
# PKA-R2B act: activates the human PKA-R2B holoenzyme complex | P22694+P31323 | PKA-R2B holoenzyme dissociation, Cy5-IP20 fluorescence polarization; R2B truncated from residue 108, S112A mutant; 0% DMSO only, 100% 113 µM cGMP | activation, % at 11.4 µM | 340,000 compounds, 0.079% hits | AID 504700;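 active = activation above a cutoff set at the mean over all compounds plus 3 SD, cut at about 18% in these data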;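 also: higher means more holoenzyme dissociation and a rise in polarization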
# IDE act: activators of human insulin-degrading enzyme in cells. P14735. activation, % at 5.96 µM. 340,000 compounds, 0.073% hits. HEK cells, FAbeta-B cleavage, fluorescence polarization; 0% vehicle, 100% cell-free pure enzyme wells;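 active = activation above the mean of all tested compounds plus 3 SD, set per screening campaign, cut at about 17% in these data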
# Rin1 Abl conf: confirmation of inhibitors of human Rin1-Abl interaction. shares compounds with Rin1 Abl inh. TR-FRET Rin1-Abl binding, purified proteins. inhibition, % at 7.35 µM. 1,300 compounds, 49% hits
# GFP quench-1: quenches GFP fluorescence, counter-screen for Rin1-Abl inhibitors; shares compounds with Rin1 Abl inh; inhibitors/quenchers counterscreen; inhibition, % at 6.75 µM; 1,300 compounds, 8.5% hits;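 also: ABL1-eGFP fusion protein alone without its partner RIN1-SBP; 0% = protein with vehicle and 100% = wells lacking protein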
# GFP quench dose: quenches GFP in dose response, Rin1-Abl counter-screen; shares compounds with Rin1 Abl inh; GFP fluorescence interference/quenching counterscreen; IC50, µM; 230 tested, under 10 active; call rule not given here;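 also: ABL1-eGFP fusion protein alone without its RIN1 binding partner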
# GFP quench-2: quenches GFP fluorescence in Rin1-Abl counterscreen; shares compounds with Rin1 Abl inh; GFP fluorescence quenching counterscreen, biochemical; IC50, µM; 25 tested, under 10 active; call rule not given here
# An asterisk follows results filed as active; . = not tested or not shown. Shown are actives, neighbours in structure and some others; about 1.3% of the full set was active somewhere. Rule as the data show it, unless noted: active = inhibition above about 6.5%; inactive = the rest.
SMILES,eLon inh,IDE cell inh,PKA-R1A activ,Rin1 Abl inh,PKA-R2B act,IDE act,Rin1 Abl conf,GFP quench-1,others
C[C@H](CO)N1C[C@H](C)[C@@H](CN(C)Cc2ccc(-c3ccccc3)cc2)Oc2c(NC(=O)c3ccncc3)cccc2C1=O,3.2,5.4,5.6,22.3*,6.6,-3.5,27.0*,-3.1,
Cc1ccc2c(c1)C1C=CCC1C(C(=O)O)N2 (stereo unspecified),.,-1.8,.,.,.,.,.,.,
O=C(COC(=O)c1ccc(Cl)c(S(=O)(=O)N2CCCC2)c1)NCc1cccs1,3.2,2.2,3.5,4.6,-4.1,3.5,.,.,
OCCN(Cc1ccccc1)Cc1cccc(F)c1,-13.8,1.2,0.5,1.8,-1.9,1.9,.,.,
CCN(CC)C(=O)C1CCCN(C(=O)Nc2ccc3nsnc3c2)C1 (stereo unspecified),-12.9,0.1,-8.2,3.1,-0.1,-1.0,.,.,
COc1ccc(CNC(=O)C2(C)Cc3c(-c4cccc(C(N)=O)c4)ccnc3O2)cc1OC (stereo unspecified),-2.7,.,.,11.1*,.,.,7.2*,0.1,
C#CCOCCOCCOCCNc1nc(N2CCN(C(=O)CCCCCCCCCCNC(=O)[C@H](CCCCN)n3cc(CCO)nn3)CC2)nc(N2CCN(C(=O)CCCCCCCCCCNC(=O)[C@H](CCCCN)n3cc(CCO)nn3)CC2)n1,-20.1,6.4,1.1,18.8*,-6.3,9.6,20.2*,0.6,
CC1CCCC(NC(=O)C2CCN(S(=O)(=O)N3CCOCC3)CC2)C1C (stereo unspecified),-6.8,-3.6,-3.5,3.3,1.0,4.8,.,.,
Cc1ccc(S(=O)(=O)c2nnn3c2nc(N2CCOCC2)c2ccccc23)c(C)c1,8.7,4.3,-4.7,45.5*,-16.7,-1.5,29.7*,-0.4,
COc1ccc(Cl)cc1/C=N/NC(=O)c1c(-c2ccccc2)noc1C,1.6,.,-9.8,0.0,-3.6,-46.8,.,.,
Cc1nn(CC(=O)Nc2ccc(C(=O)N3CCCC3)cc2)c(=O)c2ccccc12,-0.7,9.9,-0.4,9.9*,-1.5,3.1,7.4*,2.3,
N#Cc1ccsc1NC(=O)CN1CCN(c2ccc(O)cc2)CC1,-1.1,2.2,-15.4,10.2*,-9.4,6.2,-0.9,-0.1,
CC[C@]12c3[nH]c4ccc(OC)cc4c3CCN1C(=O)C(CC(=O)NC/C=C(\C)CCC=C(C)C)C[C@@H]2C(=O)N1CCN(C(=O)c2ccco2)CC1 (stereo partly specified),0.0,.,-8.7,11.3*,-13.5,8.3,5.1,0.9,
OCCN1CCN(c2cnc(-c3ccsc3)cn2)CC1,-1.5,.,.,6.3*,.,.,-4.1,0.9,
COc1ccc(S(=O)(=O)N2CCCC2)c(Cl)c1Cl,-8.4,-7.9,13.3,9.9*,5.0,-1.1,-1.2,-0.9,
CO/N=C/C(C#N)=C/c1ccc(OC)c(OC)c1,2.4,-2.2,-9.0,-2.6,-6.8,-0.2,.,.,
COc1cccc(CSc2nnc(CSc3nc4nc(C)cc(C)n4n3)s2)c1,-1.9,1.8,-1.6,27.9*,5.0,-4.1,39.2*,0.1,GFP quench dose=>67.5;GFP quench-2=>67.5
COc1ccc(F)cc1C(=O)C1CCCN(C(=O)c2ccc(C(C)=O)s2)C1 (stereo unspecified),-3.4,8.5,3.0,-1.6,4.6,5.7,.,.,
COc1ccc(/C=C/C(=O)NC(=S)Nc2ccc(S(N)(=O)=O)cc2)cc1OC,-0.9,6.2,2.7,0.4,-2.3,1.2,.,.,
CC1=C(O)C(=O)C(C2=C(O)C(=O)C(C)=C(O)C2=O)=C(O)C1=O,-3.6,.,-8.4,46.5*,-5.4,2.0,37.4*,27.7*,
Cc1[nH]nc2c1C1(CCN(Cc3ccccc3)CC1)C(C#N)=C(N)O2,-9.4,3.2,1.6,-1.3,2.4,5.1,.,.,
c1ccc2c(c1)c1cccc3ccc4cccc2c4c31,5.8,3.1,-3.2,8.2*,0.0,0.7,4.0,-0.3,
